Results as given in PubChem BioAssay (NCI).
The panel holds about 79,000 compounds, 15% with a hit somewhere; the sample as a whole holds those more often. Active and inactive are the calls of the source. Rule as the data show it: active = growth inhibition above about 70%; inactive = the rest.

What was measured:
[1] = NCI Yeast Anticancer Drug Screen. Data for the wt1 strain (AID 149);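 also: 0% = growth of vehicle-treated wt1 cultures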; conditions: S. cerevisiae wt1 strain (SPY 50644) growth inhibition, hits give high values
In short: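 Readout: yeast growth inhibition, normalised to vehicle controls, in the wt1 strain exposed to test compounds.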

[2] = NCI Yeast Anticancer Drug Screen. Data for the rad50EPP+ strain (AID 151);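 also: 0% = growth of vehicle-treated control cultures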; conditions: S. cerevisiae rad50 mutant strain, hits give high values
In short: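 Compounds were applied to the rad50EPP+ yeast strain, which bears a defined DNA repair alteration, and growth inhibition was determined relative to vehicle-treated cultures.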

[3] = NCI Yeast Anticancer Drug Screen. Data for the mgt1 strain (AID 153); conditions: S. cerevisiae mgt1 mutant growth inhibition, hits give high values
In short: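 Strain: mgt1 yeast, one of a set carrying defined DNA damage repair or cell cycle control alterations. Compound-treated growth compared with vehicle.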

[4] = NCI Yeast Anticancer Drug Screen. Data for the rad50 strain (AID 155);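 also: 0% = growth of vehicle-only cultures of the same strain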; conditions: S. cerevisiae rad50 strain growth inhibition, hits give high values
In short: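 Compounds were tested on a yeast strain with an engineered DNA damage repair alteration; the reported value is growth inhibition normalised to vehicle treatment.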

[5] = NCI Yeast Anticancer Drug Screen. Data for the mec2-1 strain (AID 157); conditions: S. cerevisiae mec2-1 strain, hits give high values
In short: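 Strain: mec2-1 (DNA repair/cell cycle alteration). Compound exposure, then growth measured; inhibition expressed relative to vehicle.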

[6] = NCI Yeast Anticancer Drug Screen. Data for the rad14 strain (AID 159);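 also: 0% = growth of vehicle-treated control cultures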; conditions: S. cerevisiae rad14 strain growth inhibition, hits give high values
In short: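 Compound-treated yeast with a defined DNA-repair lesion; growth inhibition normalised to vehicle-treated cultures.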

[7] = NCI Yeast Anticancer Drug Screen. Data for the sgs1 mgt1 strain (AID 161);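 also: 0% = growth of cultures given vehicle only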; conditions: S. cerevisiae sgs1 mgt1 strain, hits give high values
In short: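 Mutant yeast exposed to compound; growth scored against vehicle-only wells.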

[8] = NCI Yeast Anticancer Drug Screen. Data for the CLN2oe strain (AID 163);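 also: 0% = growth of vehicle-only control cultures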; conditions: S. cerevisiae CLN2oe strain, hits give high values
In short: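 Growth of a genetically modified yeast strain is measured after compound exposure and compared with cultures given vehicle alone.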

[9] = NCI Yeast Anticancer Drug Screen. Data for the cln2 rad14 strain (AID 165);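 also: 0% = growth equal to vehicle treated cultures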; conditions: S. cerevisiae cln2 rad14 strain, hits give high values
In short: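 Compounds are applied to the cln2 rad14 yeast strain, and growth is then compared with that of vehicle-treated cultures to give inhibition.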

[10] = NCI Yeast Anticancer Drug Screen. Data for the bub3 strain (AID 167); conditions: S. cerevisiae bub3 mutant strain, hits give high values
In short: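 Growth of a checkpoint-deficient yeast mutant is measured after compound exposure. Values represent inhibition relative to vehicle.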

[11] = NCI Yeast Anticancer Drug Screen. Data for the mlh1 strain (AID 171);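 also: 0% = growth of vehicle-treated control cultures of the same strain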; conditions: S. cerevisiae mlh1 strain growth inhibition, hits give high values
In short: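 Growth of the mutant yeast strain after compound exposure, expressed as inhibition relative to vehicle-only controls.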

[12] = NCI Yeast Anticancer Drug Screen. Data for the sgs1 strain (AID 173);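 also: 0% = growth of vehicle-only control cultures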; conditions: S. cerevisiae sgs1 mutant, hits give high values
In short: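 Growth of a yeast strain bearing a defined genetic alteration is measured after compound treatment. Inhibition is expressed relative to vehicle-only controls.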

[13] = NCI Yeast Anticancer Drug Screen. Data for the mlh1 rad18 strain (AID 175); conditions: S. cerevisiae mlh1 rad18 strain growth inhibition, hits give high values
In short: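 Read-out is yeast growth inhibition, calculated against vehicle-only controls. The compound was applied to a strain engineered with DNA damage repair alterations.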

[14] = NCI Yeast Anticancer Drug Screen. Data for the rad18 strain (AID 177); conditions: S. cerevisiae rad18 mutant growth inhibition, hits give high values
In short: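 Growth of the mutant yeast strain after compound exposure, normalised to vehicle-only cultures.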

[15] = NCI Yeast Anticancer Drug Screen. Data for the wt2 strain (AID 169);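 also: 0% = growth of vehicle-treated yeast cultures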; conditions: S. cerevisiae wt2 strain growth inhibition, hits give high values
In short: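 This strain belongs to a panel of yeast strains with defined genetic alterations in DNA damage repair or cell cycle control. Compounds are applied, and growth inhibition is measured against vehicle-treated cultures.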

[16] = at 5.0 µM (retest, dose inferred, filed as 0.5)
[17] = at 50.0 µM (retest, dose inferred, filed as 5.0)

Measured: growth inhibition

COc1ccc(C(=O)NCCN(C)C)c2nc3ccccc3cc12
active: [2]; at 33.0 µM 90% | [2]; at 100.0 µM 96% | [4]; at 3.7 µM 77% | [4]; [16] 73% | [4]; at 11.0 µM 93% | [4]; at 33.0 µM 95% | [4]; [17] 95% | [4]; at 50.0 µM 82.5% | [4]; at 100.0 µM 94% | [5]; at 50.0 µM 71.2% | [5]; at 100.0 µM 80% | [8]; at 100.0 µM 73% | [11]; at 100.0 µM 75%
inactive: [1]; at 1.2 µM -11% | [1]; at 3.7 µM 21% | [1]; at 11.0 µM -2% | [1]; at 33.0 µM -6% | [1]; at 100.0 µM 39% | [2]; at 1.2 µM 13% | [2]; at 3.7 µM 46% | [2]; at 11.0 µM 63% | [3]; at 1.2 µM 7% | [3]; at 3.7 µM 19% | [3]; at 11.0 µM 14% | [3]; at 33.0 µM 17% | [3]; at 100.0 µM 67% | [4]; at 1.2 µM 45% | [5]; at 1.2 µM 18% | [5]; at 3.7 µM 17% | [5]; [16] 14% | [5]; at 11.0 µM 18% | [5]; at 33.0 µM 30% | [5]; [17] 59% | [6]; at 1.2 µM 7% | [6]; at 3.7 µM 3% | [6]; at 11.0 µM -9% | [6]; at 33.0 µM 10% | [6]; at 100.0 µM 57% | [7]; [16] 18% | [7]; [17] 39% | [7]; at 50.0 µM 30.6% | [8]; at 1.2 µM 29% | [8]; at 3.7 µM 26% | [8]; at 11.0 µM 29% | [8]; at 33.0 µM 41% | [9]; [16] 17% | [9]; [17] 25% | [9]; at 50.0 µM 10.7% | [10]; at 1.2 µM 12% | [10]; at 3.7 µM 11% | [10]; [16] 22% | [10]; at 11.0 µM 9% | [10]; at 33.0 µM 9% | [10]; [17] 36% | [10]; at 50.0 µM -31.9% | [10]; at 100.0 µM 41% | [11]; at 1.2 µM 26% | [11]; at 3.7 µM 23% | [11]; at 11.0 µM 18% | [11]; at 33.0 µM 29% | [12]; at 1.2 µM 15% | [12]; at 3.7 µM 16% | [12]; at 11.0 µM 10% | [12]; at 33.0 µM 10% | [12]; at 100.0 µM 62% | [13]; [16] 19% | [13]; [17] 64% | [13]; at 50.0 µM 19.6% | [14]; at 1.2 µM 19% | [14]; at 3.7 µM 17% | [14]; at 11.0 µM 11% | [14]; at 33.0 µM -5% | [14]; at 100.0 µM 66%

CCOC(=O)C(NC(=O)c1ccccc1)[CH](c1ccccc1)[Sn]([c]1ccccc1)([c]1ccccc1)[c]1ccccc1 (stereo unspecified)
inactive: [1]; at 1.2 µM -81% | [1]; at 3.7 µM 0% | [1]; at 11.0 µM 0% | [1]; at 33.0 µM 11% | [2]; at 1.2 µM -2% | [2]; at 3.7 µM 2% | [2]; at 11.0 µM 3% | [2]; at 33.0 µM 3% | [2]; at 100.0 µM -6% | [3]; at 1.2 µM -1% | [3]; at 3.7 µM 2% | [3]; at 11.0 µM 2% | [3]; at 33.0 µM 17% | [4]; at 1.2 µM 0% | [4]; at 3.7 µM 3% | [4]; [16] -4% | [4]; at 11.0 µM 4% | [4]; at 33.0 µM 21% | [5]; at 1.2 µM 0% | [5]; at 3.7 µM 1% | [5]; [16] -3% | [5]; at 11.0 µM 1% | [5]; at 33.0 µM 17% | [5]; [17] 40% | [6]; at 1.2 µM 2% | [6]; at 3.7 µM 2% | [6]; at 11.0 µM 4% | [6]; at 33.0 µM 17% | [7]; [16] -4% | [7]; [17] 36% | [9]; [16] -7% | [9]; [17] 19% | [10]; at 1.2 µM -7% | [10]; at 3.7 µM -4% | [10]; [16] -11% | [10]; at 11.0 µM -6% | [10]; at 33.0 µM 10% | [10]; [17] 59% | [15]; at 1.2 µM -3% | [15]; at 3.7 µM -2% | [15]; at 11.0 µM -1% | [15]; at 33.0 µM 35% | [11]; at 1.2 µM 0% | [11]; at 3.7 µM 0% | [11]; at 11.0 µM 0% | [11]; at 33.0 µM 17% | [12]; at 1.2 µM 1% | [12]; at 3.7 µM 4% | [12]; at 11.0 µM 4% | [12]; at 33.0 µM 34% | [13]; [16] -5% | [14]; at 1.2 µM -1% | [14]; at 3.7 µM 5% | [14]; at 11.0 µM 0% | [14]; at 33.0 µM 45%
active: [1]; at 100.0 µM 93% | [3]; at 100.0 µM 95% | [4]; [17] 73% | [4]; at 50.0 µM 95.7% | [4]; at 100.0 µM 92% | [5]; at 50.0 µM 97.8% | [5]; at 100.0 µM 95% | [6]; at 100.0 µM 95% | [7]; at 50.0 µM 97.3% | [9]; at 50.0 µM 93.7% | [10]; at 50.0 µM 98.7% | [10]; at 100.0 µM 94% | [15]; at 100.0 µM 96% | [11]; at 100.0 µM 96% | [12]; at 100.0 µM 94% | [13]; [17] 79% | [13]; at 50.0 µM 98% | [14]; at 100.0 µM 94%
